GLS inhibitor: blocks human kidney-isoform glutaminase activity; O94925; GLS enzymatic activity, qHTS titration; Potency, µM (doses to about 45.5 µM), for the others: top-dose activity change, negative = inhibition, hits mostly inhibitors; 410,000 compounds, 0.21% hits; note: % is set by controls: 0 for no effect and ±100 for the full control effect
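Assay buffer: 45 mM KH2PO4 pH 8.2, 0.02% Tween-20. hKGA acts on L-glutamine (1 mM solution added); product glutamate is reported by an oxidase/peroxidase Amplex Red coupling, with fluorescence taken at baseline and 30 min.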
G9a block: G9a (human) methyltransferase inhibition. Q96KQ7. G9a H3K9 monomethylation, AlphaScreen, 2 h. 350,000 compounds, 8.8% hits. AID 504332. Potency, µM (doses to about 102 µM), without a hit: at the top dose activity, negative = inhibition, actives largely listed as inhibitors; note: % is set by controls: 0 for no effect and ±100 for the full control effect; nearly all actives have a fitted effect of over 75% in size
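Quantitative HTS format: methyltransferase activity on a biotin-tagged H3K9 peptide is measured by AlphaScreen, using a rabbit anti-monomethyl-H3K9 antibody with streptavidin donor and anti-IgG acceptor beads. Final levels are 20 nM enzyme, 500 nM peptide, 20 uM SAM; 2 h RT.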
L3MBTL1 block: L3MBTL1 (human) inhibition. Q9Y468. Potency, µM (top dose mostly 57.1 µM), for inactives: top-dose activity, negative = inhibition, hits mostly inhibitors. 230,000 compounds, 0.66% hits. AlphaScreen L3MBTL1–H3K9me1 peptide binding; note: % is set by controls: 0 for no effect and ±100 for the full control effect; nearly all actives have a fitted effect of over 60% in size
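L3MBTL1 (50 nM) pre-complexed 30 min with biotinylated H3(1-15)K9me1 peptide (75 nM), then compounds added for 30 min at room temperature; AlphaScreen streptavidin donor/nickel chelate acceptor beads (10 ug/mL final) read after 30 min dark incubation.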
JMJD2A Tudor: inhibitors of human JMJD2A Tudor domain | Potency, µM (doses to about 114 µM), for inactives: at the top dose activity change, negative = inhibition, hits mostly inhibitors | AlphaScreen JMJD2A-Tudor / H3K4me3 peptide binding | O75164 | AID 504339 | 390,000 compounds, 4.4% hits; note: % is set by controls: 0 for no effect and ±100 for the full control effect; nearly all actives have a fitted effect of over 50% in size
Target sequence (O75164 whole entry, looked up, the tested form may be a part): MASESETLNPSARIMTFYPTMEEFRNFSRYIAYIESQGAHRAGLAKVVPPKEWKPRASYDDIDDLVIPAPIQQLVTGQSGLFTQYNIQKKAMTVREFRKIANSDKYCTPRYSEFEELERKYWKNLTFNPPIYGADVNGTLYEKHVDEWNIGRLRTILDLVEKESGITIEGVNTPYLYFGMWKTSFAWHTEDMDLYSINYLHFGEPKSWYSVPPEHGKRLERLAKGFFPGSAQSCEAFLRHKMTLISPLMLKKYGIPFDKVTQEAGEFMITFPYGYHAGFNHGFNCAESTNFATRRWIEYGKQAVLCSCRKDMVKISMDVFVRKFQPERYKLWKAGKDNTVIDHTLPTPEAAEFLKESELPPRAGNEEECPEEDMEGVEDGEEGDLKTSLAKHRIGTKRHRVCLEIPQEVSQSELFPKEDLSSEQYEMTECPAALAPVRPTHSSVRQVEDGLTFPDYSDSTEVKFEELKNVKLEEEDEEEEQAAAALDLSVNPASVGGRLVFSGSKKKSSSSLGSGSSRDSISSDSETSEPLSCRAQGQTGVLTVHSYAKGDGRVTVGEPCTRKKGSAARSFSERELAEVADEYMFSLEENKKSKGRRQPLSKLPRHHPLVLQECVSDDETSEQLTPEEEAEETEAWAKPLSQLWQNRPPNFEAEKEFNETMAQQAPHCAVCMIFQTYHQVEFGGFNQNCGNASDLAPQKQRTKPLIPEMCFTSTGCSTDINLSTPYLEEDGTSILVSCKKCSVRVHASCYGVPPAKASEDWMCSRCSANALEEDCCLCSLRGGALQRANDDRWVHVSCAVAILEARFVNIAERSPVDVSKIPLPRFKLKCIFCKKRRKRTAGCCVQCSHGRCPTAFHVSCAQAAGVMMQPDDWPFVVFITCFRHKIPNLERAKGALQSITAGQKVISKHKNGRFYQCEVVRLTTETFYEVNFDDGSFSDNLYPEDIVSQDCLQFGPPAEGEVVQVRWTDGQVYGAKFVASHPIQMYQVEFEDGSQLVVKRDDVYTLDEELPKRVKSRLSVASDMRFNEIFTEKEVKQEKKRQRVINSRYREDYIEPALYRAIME
HP1b chromo inh: blocks HP1-beta chromodomain binding to methylated histone tails. AlphaScreen HP1-beta / biotin-H3K9me3 peptide binding. Potency, µM (doses to about 114 µM), for the others: at the top dose activity change, negative = inhibition, hits mostly inhibitors. 390,000 compounds, 0.56% hits; note: nearly all actives have a fitted effect of over 70% in size
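Compound inhibition of the preformed complex between 50 nM HP1-beta and 50 nM biotinylated H3K9me3 peptide was read by AlphaScreen. Buffer was PBS pH 7.4 with 0.01% Tween-20. Incubations ran 30 min at room temperature, with 10 ug/mL donor/acceptor beads.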
BAZ2B block: inhibitors of human BAZ2B bromodomain; Q9UIF8; AlphaScreen BAZ2B-H3K14Ac peptide displacement; Potency, µM (titrated, usually from 114 µM), without a hit: at the top dose activity change, negative = inhibition, actives largely listed as inhibitors; 360,000 compounds, 4.4% hits; AID 504333; note: % is set by controls: 0 for no effect and ±100 for the full control effect; nearly all actives have a fitted effect of over 60% in size
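AlphaScreen luminescence quantifies BAZ2B engagement of H3K14Ac peptide; the protein and biotinylated peptide are both at 50 nM final, buffer PBS pH 7.4 with 0.01% Tween-20, all steps at room temperature.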
Numbers without * were called inactive; [ ] = remark or other dose. Compounds with a hit are over-represented: about 10% of the library has one in this group of screens. Calls come from the whole dose curve; as a rule, active = well fitted curve in the direction sought with a large enough effect; inconclusive = small, poorly fitted or top-dose-only effect, or another doubt; inactive = no such curve, though single readings can be large; an effect the other way counts as inactive or inconclusive. Potency is the fitted concentration of half-maximal effect.

`O/N=C\c1cccn1-c1ccc(Br)cc1` gave GLS inhibitor 20%, G9a block inconclusive, JMJD2A Tudor 79µM*, HP1b chromo inh -33% and BAZ2B block inconclusive.
Screening CC1=NN(c2ccccc2)C(=O)C1C(=O)C(=O)Nc1ccc(F)cc1 (stereo not given) returned GLS inhibitor 12%, G9a block 35µM*, JMJD2A Tudor -22%, HP1b chromo inh 27% and BAZ2B block inconclusive.
`CCCCNC(=O)c1sc(=S)n(-c2ccccc2OC)c1N` gave GLS inhibitor inconclusive, G9a block 16µM*, L3MBTL1 block -15%, JMJD2A Tudor -30%, HP1b chromo inh inconclusive and BAZ2B block -34%.
`COc1ccccc1CCNC(=O)Cc1c(C)c2c(O)cc(C)cc2oc1=O` gave GLS inhibitor -11%, G9a block -29%[59 µM], JMJD2A Tudor -1%, HP1b chromo inh 36% and BAZ2B block -4%.
Screening CC(=O)NS(=O)(=O)c1ccc(NS(=O)(=O)c2ccc3ccccc3c2)cc1 returned GLS inhibitor -13%, G9a block inconclusive, JMJD2A Tudor 5%, HP1b chromo inh 72% and BAZ2B block 4%.
`CC(NC(=O)C(=O)NCCC1=CCCCC1)c1ccccc1` (stereo not given) gave GLS inhibitor 8%, G9a block 24%[59 µM], L3MBTL1 block 10%, JMJD2A Tudor -18%, HP1b chromo inh 11% and BAZ2B block 7%.
Screening CCCS(=O)(=O)Nc1cc2c(cc1NCc1ccccc1)n(C)c(=O)n2C returned GLS inhibitor 42%, G9a block 16µM*, JMJD2A Tudor -26%, HP1b chromo inh 11% and BAZ2B block 50µM*.
For COc1ccc2c(c1)sc1ncc(C(=O)NCc3cccc(C)c3)c(=O)n12 the results were GLS inhibitor -3%, G9a block -6%[59 µM], JMJD2A Tudor -3%, HP1b chromo inh 23% and BAZ2B block 8%.
Screening C=CCNc1nc(C)c(C(C)=O)cc1C#N returned GLS inhibitor -2%, G9a block 11%, JMJD2A Tudor 1%, HP1b chromo inh 47% and BAZ2B block 50µM*.
Screening Cn1cc(P(=O)(N2CCOCC2)N2CCOCC2)cc1P(=S)(N1CCOCC1)N1CCOCC1 returned GLS inhibitor -1%, G9a block 40µM*, L3MBTL1 block 5%, JMJD2A Tudor -12%, HP1b chromo inh 2% and BAZ2B block 1%.
`COc1ccc2c(c1)C(C)CC(C)(C)N2C(=O)Nc1ccccc1` (stereo not given) gave GLS inhibitor inconclusive, G9a block 22µM*, L3MBTL1 block -2%, JMJD2A Tudor 0%[57.1 µM], HP1b chromo inh 6% and BAZ2B block inconclusive.
C#CCOCCOCCOCCNc1nc(N2CCN(C(=O)CCCCCCCCCCNC(=O)[C@H](CCCCN)n3cc(CCO)nn3)CC2)nc(N2CCN(C(=O)CCCCCCCCCCNC(=O)[C@H](CCCN=C(N)N)n3cc(C[C@@H](C)CC)nn3)CC2)n1 was read as GLS inhibitor inconclusive, G9a block 24%[2.33 µM], L3MBTL1 block -5%, JMJD2A Tudor 45µM*, HP1b chromo inh inconclusive and BAZ2B block 50µM*.
C=CCc1cccc2cc(C(=O)N3CCN(C(=O)c4ccccc4)CC3)c(=O)oc12 was read as GLS inhibitor -5%, G9a block 14µM*, JMJD2A Tudor -15%, HP1b chromo inh 27% and BAZ2B block inconclusive.
Screening CCOc1cc(/C=C2\SC(=S)N(NC(=O)c3cccnc3)C2=O)ccc1O returned GLS inhibitor 5%, G9a block 10%[12.7 µM], L3MBTL1 block -23%, JMJD2A Tudor -35%, HP1b chromo inh inconclusive and BAZ2B block 10µM*.
For CCn1c(C)c(C)c2cc(C(=O)N3CCN(c4ccccc4)CC3)ccc21 the results were GLS inhibitor 5%, G9a block inconclusive, JMJD2A Tudor 45µM*, HP1b chromo inh inconclusive and BAZ2B block 28µM*.
`COc1cccc(CNS(=O)(=O)c2ccc(-c3cc(C(F)(F)F)on3)s2)c1` gave GLS inhibitor -5%, G9a block 7%[59 µM], JMJD2A Tudor -11%, HP1b chromo inh 24% and BAZ2B block 11%.
CC1(C)Cc2cccc(OCC(O)CNCc3ccccn3)c2O1 (stereo not given) was read as GLS inhibitor 9%, G9a block inconclusive, L3MBTL1 block -2%, JMJD2A Tudor 89µM*, HP1b chromo inh 35% and BAZ2B block inconclusive.
`CCOc1ccc(/C=N/OCC(=O)NCc2ccc3c(c2)OCO3)cc1OC` gave GLS inhibitor 5%, G9a block 40µM*, L3MBTL1 block 4%, JMJD2A Tudor -15%, HP1b chromo inh 14% and BAZ2B block 2%.
`CCOc1cc(C2Nc3ccccc3C(=O)N2Cc2ccco2)ccc1OCc1ccccc1Cl` (stereo not given) gave JMJD2A Tudor -17%[57.1 µM] and HP1b chromo inh 11%[57 µM].
`Cc1cc(C)n(-c2ccc(C(=O)Nc3ccc(N4CCOCC4)cc3)cc2)n1` gave GLS inhibitor -6%, G9a block 56µM*, JMJD2A Tudor -25%, HP1b chromo inh 24% and BAZ2B block -27%.
For COc1ccccc1/C=C/c1nc(C#N)c(N2CCCCCC2)o1 the results were GLS inhibitor 2%, G9a block inconclusive, JMJD2A Tudor -25%, HP1b chromo inh -13% and BAZ2B block inconclusive.
For Cc1cccc(C(=O)n2nc(-c3ccco3)nc2NCc2ccccc2)c1 the results were GLS inhibitor -4%, G9a block -30%[59 µM], JMJD2A Tudor 18%, HP1b chromo inh 4% and BAZ2B block 1%.
For Cc1ccccc1C(=O)Nc1cccc(OCc2cc(=O)n3cccc(C)c3n2)c1 the results were GLS inhibitor -5%, G9a block -17%[59 µM], JMJD2A Tudor -8%, HP1b chromo inh 6%[57 µM] and BAZ2B block 2%.
Screening Cc1cc(C(=O)NNC(=O)c2c(-c3c(Cl)cccc3Cl)noc2C)no1 returned GLS inhibitor 4%, G9a block 21%, JMJD2A Tudor -8%, HP1b chromo inh 30% and BAZ2B block -11%.
Screening Cc1cccc(N(C)C(=O)CCS(=O)(=O)c2cccc3nonc23)c1 returned GLS inhibitor -4%, G9a block 12%[12.7 µM], JMJD2A Tudor -6%, HP1b chromo inh 17% and BAZ2B block 11%.
For CS(=O)(=O)Nc1ccccc1C(=O)OCc1cc(=O)n2nc(C3CCCCC3)sc2n1 the results were GLS inhibitor -7%, G9a block 0%[59 µM], JMJD2A Tudor -21%, HP1b chromo inh -16% and BAZ2B block -8%.
Cc1cccnc1NC(=S)NC(=O)c1cccs1 was read as GLS inhibitor 30%, G9a block inconclusive, L3MBTL1 block 0%, JMJD2A Tudor 22µM*, HP1b chromo inh -13% and BAZ2B block -28%.
Nc1c(C(=O)NC2CCCC2)c2nc3ccccc3nc2n1/N=C/c1ccco1 was read as GLS inhibitor 3%, G9a block -6%, JMJD2A Tudor -6%, HP1b chromo inh 15% and BAZ2B block 4%.
For Cc1ccc(OCCSc2nnc(-c3ccncc3)n2C)cc1 the results were GLS inhibitor -4%, G9a block 40µM*, L3MBTL1 block 4%, JMJD2A Tudor -2%, HP1b chromo inh 22% and BAZ2B block 0%.

Bioassay records (PubChem)
